For 17 molecules, inhibition results are on record in ChEMBL document CHEMBL1961873, “Compounds: GSK PKIS; Assays: Nanosyn kinase panel” (2012).

Assay [1] addresses Dual specificity protein kinase CLK3 (Homo sapiens) (UniProt P49761). To be noted: at 1 µM.
Assay [2] addresses Dual specificity tyrosine-phosphorylation-regulated kinase 1A (Homo sapiens) (UniProt Q13627). The following applies: at 0.1 µM.
For assay [3] the target is unchanged. To be noted: at 1 µM.
Assay [4] concerns the target Dual specificity tyrosine-phosphorylation-regulated kinase 1B (Homo sapiens) (UniProt Q9Y463). To be noted: at 0.1 µM.
For assay [5] the target is unchanged. To be noted: at 1 µM.
The target of assay [6] is T1, Dual specificity tyrosine-phosphorylation-regulated kinase 2 (Homo sapiens) (UniProt Q92630).
T1 sequence (whole entry): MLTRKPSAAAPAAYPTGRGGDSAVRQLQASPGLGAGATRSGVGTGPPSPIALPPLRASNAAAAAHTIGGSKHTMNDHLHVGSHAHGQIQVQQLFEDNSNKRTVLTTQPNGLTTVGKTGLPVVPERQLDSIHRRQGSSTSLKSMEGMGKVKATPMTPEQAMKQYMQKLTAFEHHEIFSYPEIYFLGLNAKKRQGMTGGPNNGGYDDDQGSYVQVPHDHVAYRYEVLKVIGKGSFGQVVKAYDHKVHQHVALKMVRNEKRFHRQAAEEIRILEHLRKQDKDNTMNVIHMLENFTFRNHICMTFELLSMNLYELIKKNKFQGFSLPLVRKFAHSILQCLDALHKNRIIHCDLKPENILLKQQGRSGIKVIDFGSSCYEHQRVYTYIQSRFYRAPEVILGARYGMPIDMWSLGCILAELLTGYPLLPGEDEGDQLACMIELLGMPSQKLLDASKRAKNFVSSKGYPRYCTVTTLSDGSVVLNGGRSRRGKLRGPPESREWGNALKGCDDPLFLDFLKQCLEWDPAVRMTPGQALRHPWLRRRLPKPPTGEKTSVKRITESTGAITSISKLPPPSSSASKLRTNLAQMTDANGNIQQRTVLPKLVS
The following applies: at 0.1 µM.

Assay [7] has as its target T1, Dual specificity tyrosine-phosphorylation-regulated kinase 2 (Homo sapiens). The following applies: at 1 µM.
Assay [8] deals with Glycogen synthase kinase-3 alpha (Homo sapiens) (UniProt P49840). The following applies: at 0.1 µM.
Assay [9] shares this target. To be noted: at 1 µM.
For assay [10], the target named is Glycogen synthase kinase-3 beta (Homo sapiens) (UniProt P49841). To be noted: at 0.1 µM.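 Further: values are mean percent inhibition of GSK3B activity, from the GSK Published Kinase Inhibitor Set (PKIS) screening dataset.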
Chain of Glycogen synthase kinase-3 beta (Homo sapiens) (P49841 whole entry, looked up): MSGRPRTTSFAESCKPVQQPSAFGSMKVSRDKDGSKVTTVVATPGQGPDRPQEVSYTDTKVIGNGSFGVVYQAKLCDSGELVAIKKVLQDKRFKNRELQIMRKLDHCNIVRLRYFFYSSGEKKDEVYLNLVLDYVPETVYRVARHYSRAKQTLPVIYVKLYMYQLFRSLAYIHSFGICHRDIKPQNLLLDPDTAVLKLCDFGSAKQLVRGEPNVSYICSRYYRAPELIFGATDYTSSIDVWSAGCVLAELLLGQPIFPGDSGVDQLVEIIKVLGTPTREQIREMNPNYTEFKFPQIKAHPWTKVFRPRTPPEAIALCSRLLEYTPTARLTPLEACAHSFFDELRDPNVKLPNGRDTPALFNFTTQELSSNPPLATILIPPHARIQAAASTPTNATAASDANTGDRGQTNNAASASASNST

Chain of Glycogen synthase kinase-3 alpha (Homo sapiens) (P49840 2-483 limits assumed): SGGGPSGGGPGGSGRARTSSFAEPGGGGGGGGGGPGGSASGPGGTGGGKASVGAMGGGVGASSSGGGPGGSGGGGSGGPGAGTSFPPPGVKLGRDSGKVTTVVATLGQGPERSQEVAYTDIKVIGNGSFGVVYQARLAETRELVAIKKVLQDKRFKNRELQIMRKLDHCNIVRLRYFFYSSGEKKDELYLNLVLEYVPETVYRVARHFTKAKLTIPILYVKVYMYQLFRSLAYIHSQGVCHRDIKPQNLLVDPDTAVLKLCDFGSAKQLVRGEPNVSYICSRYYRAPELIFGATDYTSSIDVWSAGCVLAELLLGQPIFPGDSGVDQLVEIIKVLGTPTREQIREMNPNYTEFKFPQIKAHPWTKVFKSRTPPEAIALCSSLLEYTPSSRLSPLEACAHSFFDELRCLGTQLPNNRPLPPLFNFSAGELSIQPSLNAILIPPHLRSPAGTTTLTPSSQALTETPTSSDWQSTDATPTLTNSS
Chain of Dual specificity protein kinase CLK3 (Homo sapiens) (P49761 whole entry, looked up): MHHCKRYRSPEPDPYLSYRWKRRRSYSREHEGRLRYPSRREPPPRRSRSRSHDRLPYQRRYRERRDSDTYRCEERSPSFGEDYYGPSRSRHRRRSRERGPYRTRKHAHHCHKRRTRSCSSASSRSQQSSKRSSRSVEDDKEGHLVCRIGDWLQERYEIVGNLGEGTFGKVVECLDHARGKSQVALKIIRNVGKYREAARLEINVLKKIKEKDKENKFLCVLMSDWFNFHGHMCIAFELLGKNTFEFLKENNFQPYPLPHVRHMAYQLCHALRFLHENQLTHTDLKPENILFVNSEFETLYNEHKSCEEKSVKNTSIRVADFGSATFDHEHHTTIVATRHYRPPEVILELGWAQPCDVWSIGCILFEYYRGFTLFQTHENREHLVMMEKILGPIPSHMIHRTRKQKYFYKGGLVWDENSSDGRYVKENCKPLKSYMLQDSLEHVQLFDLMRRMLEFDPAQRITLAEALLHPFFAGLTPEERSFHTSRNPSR
Chain of Dual specificity tyrosine-phosphorylation-regulated kinase 1B (Homo sapiens) (Q9Y463 whole entry, looked up): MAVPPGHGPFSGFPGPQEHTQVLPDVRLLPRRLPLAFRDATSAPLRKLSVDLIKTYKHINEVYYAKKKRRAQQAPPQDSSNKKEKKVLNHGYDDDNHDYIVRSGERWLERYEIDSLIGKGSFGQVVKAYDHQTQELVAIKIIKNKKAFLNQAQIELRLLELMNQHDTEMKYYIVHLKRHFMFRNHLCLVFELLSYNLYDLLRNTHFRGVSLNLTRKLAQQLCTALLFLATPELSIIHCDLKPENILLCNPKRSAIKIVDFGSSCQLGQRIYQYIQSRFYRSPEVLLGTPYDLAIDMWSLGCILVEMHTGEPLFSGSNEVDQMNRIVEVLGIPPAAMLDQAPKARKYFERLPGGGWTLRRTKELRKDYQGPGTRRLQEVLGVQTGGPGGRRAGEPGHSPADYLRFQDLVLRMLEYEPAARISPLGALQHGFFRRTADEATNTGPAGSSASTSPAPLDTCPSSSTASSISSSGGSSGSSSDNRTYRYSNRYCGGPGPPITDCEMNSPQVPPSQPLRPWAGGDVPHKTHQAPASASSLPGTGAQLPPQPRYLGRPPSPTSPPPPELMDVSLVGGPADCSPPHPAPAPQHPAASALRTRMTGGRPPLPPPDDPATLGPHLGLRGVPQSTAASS

Turning to `CS(=O)(=O)Nc1cccc(-c2ccc3c(NC(=O)C4CC4)n[nH]c3c2)c1`, the inhibition in [1] was 0.41%; in [2], -0.85%; in assay [3], 2.54%; in assay [4], -0.36%; in assay [5] it was 0.44%; in assay [6] it was 1.73%. The inhibition in assay [7] turned out to be 0.58%; in [8], 2.17%; in assay [9], 10.3%; in assay [10], 1.76%.

In the case of `NS(=O)(=O)c1cccc(-c2cc3ccncc3cc2OCc2ccccc2)c1`, the inhibition in assay [1] stood at 3.46%; in assay [2] it was 3.42%; in assay [3], 5.5%; in assay [4], 0.3%; in assay [5], 2.52%; in [6] it was 3.59%. The inhibition in assay [7] was determined as 3.57%; in assay [8] it was 1.97%; in assay [9], 4.81%; in assay [10], 0.8%.

On to `CN(C)C(=O)O[C@@H]1CN[C@@H](C#Cc2cc3ncnc(Nc4ccc(OCc5cccc(F)c5)c(Cl)c4)c3s2)C1`, for which the inhibition in [1] was 0.69%; in [2], 0.28%; in assay [3], 2.08%; in assay [4], 0.23%; in [5], 1.08%; in assay [6], -0.19%. In addition, the inhibition in assay [7] was -0.32%; in [8], 1.34%; in [9] it was 8.31%; in assay [10], 1.37%.

Consider `[O-][S+]1CCN(Cc2ccc(-c3ccc4ncnc(Nc5ccc(OCc6ccccc6)c(Cl)c5)c4c3)o2)CC1`, for which the inhibition in assay [1] was -0.64%; in assay [2] it was 1.81%; in assay [3], 2.81%; in assay [4], 0.05%; in assay [5], 0.51%; in assay [6], 1.29%. The inhibition in assay [7] stood at 0.17%; in assay [8] it was 1.1%; in [9], 1.03%; in assay [10], 0.33%.

On to `CN1CCN(C(=O)c2ccc(NC(=O)Nc3ccc(N(C)c4ccnc(Nc5ccc(CS(C)(=O)=O)cc5)n4)cc3)cc2)CC1`, for which the inhibition in assay [1] is -0.46%; in assay [2], -0.03%; in assay [3] it was -2.1%; in assay [4], 0.37%; in assay [5], -2.01%; in assay [6] it was 2.14%. Besides, the inhibition in assay [7] is 4.06%; in [8], 2.9%; in [9] it was 4.98%; in [10], 1.98%.

As to `NS(=O)(=O)c1ccc(N/N=C2\C(=O)Nc3ccc(Cl)cc32)cc1`, the inhibition was determined as 1.92% in assay [1]; 1.08% in assay [2]; 6.73% in assay [3]; 0.19% in assay [4]; 3.96% in [5]; 2.3% in assay [6]. Also, the inhibition was 3.44% in [7], 17.3% in assay [8], 61.2% in [9] and 13.5% in assay [10].

For `Cc1ccc(O)cc1Nc1ccnc2ccc(S(C)(=O)=O)cc12`, the inhibition in assay [1] was determined as 3.42%; in assay [2], 4.16%; in assay [3] it was 12.6%; in assay [4], 0.55%; in assay [5] it was 2.94%; in assay [6], 3.03%. For the same molecule, the inhibition in [7] was 4.88%; in assay [8] it was 2.64%; in assay [9] it was 1.72%; in [10], 1.89%.

Regarding `Cc1cc(O)cc(C)c1/C=C/c1cncc(C(=O)N(C)C)c1`, the inhibition amounted to 1.59% in [1]; 1.64% in [2]; 3.33% in assay [3]; 1.15% in [4]; 2% in [5]; 2.94% in assay [6]. The inhibition in [7] was determined as 3.72%; in assay [8], 6.93%; in assay [9] it was 10.2%; in [10], 6.11%.

Turning to `O=C1Nc2ccc(-c3cccnc3)cc2C1=Cc1cc(Br)c(O)c(Br)c1`, the inhibition in assay [1] was found to be 38.6%; in assay [2], 21.7%; in assay [3], 63.5%; in assay [4], 9%; in [5], 46.7%; in assay [6], 3.53%. In addition, the inhibition stood at 15.5% in [7], 4.28% in [8], 26.1% in [9] and 3.87% in assay [10].

As to `Cc1ccc(Nc2ccnc(Nc3cccc(C(N)=O)c3)n2)cc1O`, the inhibition in [1] was 3.09%; in [2], 2.45%; in assay [3], 26.5%; in [4], -1.03%; in assay [5], 11.8%; in assay [6] it was 2.25%. In addition, the inhibition stood at 7.18% in assay [7], 0.67% in [8], 14.9% in assay [9] and 0.74% in assay [10].

Turning to `COc1cc2ncnc(Nc3ccc(C)c(O)c3)c2cc1OC`, the inhibition in [1] was determined as 2.38%; in assay [2] it was 5.24%; in assay [3], 7.48%; in assay [4], 0.95%; in assay [5], 4.18%; in assay [6], 2.96%. Moreover, the inhibition in assay [7] worked out at 4.5%; in [8], 4.81%; in assay [9] it was 8.57%; in assay [10], 4.62%.

Take `CC(C)c1ccc(Nc2nccc(-c3cnn4ncccc34)n2)cc1`: the inhibition in assay [1] was determined as 14%; in assay [2], 40.6%; in assay [3] it was 81.2%; in assay [4], 43.4%; in assay [5] it was 82.1%; in assay [6], 2.73%. The inhibition in [7] stood at 14%; in [8], 35.6%; in [9], 76%; in assay [10], 31.3%.

With `COc1cccc(-n2ncc3c(N/N=C/c4ccc(S(C)(=O)=O)cc4)ncnc32)c1`, the inhibition is 13.5% in assay [1]; 23.1% in assay [2]; 64.3% in [3]; 9.87% in assay [4]; 47.3% in assay [5]; 14.5% in assay [6]. For the same molecule, the inhibition in assay [7] was 24.9%; in [8] it was 72.7%; in assay [9], 80.6%; in assay [10], 70.4%.

Regarding `COc1ccc2ncnc(Nc3ccc(OCc4ccccc4)cc3)c2c1`, the inhibition in assay [1] is 1.64%; in assay [2] it was 1.05%; in [3], 3.73%; in [4], -0.87%; in [5], 1.35%; in assay [6], 1.27%. The inhibition in assay [7] came out at 2.65%; in assay [8] it was 1.55%; in assay [9] it was 4.44%; in assay [10], 1.06%.

For the molecule `COc1cccc(-n2ncc3c(N/N=C/c4ccc(C)cc4)ncnc32)c1`, the inhibition in assay [1] was determined as 1.46%; in assay [2] it was 5.94%; in assay [3], 16.5%; in assay [4], 3.97%; in assay [5], 11.3%; in assay [6], 5.76%. Further, the inhibition amounted to 13.6% in assay [7], 19.4% in [8], 55.6% in assay [9] and 13.1% in assay [10].

As to `Oc1cccc(-c2nc(-c3ccccc3)[nH]c2-c2ccncc2)c1`, the inhibition in [1] was determined as 2.52%; in assay [2], 2.29%; in [3] it was 8.77%; in assay [4], 1.25%; in [5], 7.99%; in assay [6], 2.63%. Moreover, the inhibition came out at 5.4% in assay [7], 5.29% in [8], 14.8% in [9] and 5.61% in assay [10].

For the molecule `Cc1cc(Cl)cc2c1NC(=O)C2=NNc1ccc(S(N)(=O)=O)cc1`, the inhibition is 0.83% in assay [1]; 1.45% in [2]; 2.28% in assay [3]; -0.62% in [4]; 1.24% in assay [5]; 0.8% in [6]. Also, the inhibition in assay [7] amounted to 2.04%; in assay [8], 2.99%; in assay [9], 6.57%; in assay [10] it was 1.19%.

One may read the inhibition as the drop in the measured response relative to a control, in per cent.
